Algae TAG accum: inducers of triacylglycerol accumulation in Chlamydomonas reinhardtii algae; hit rate 0.84% among 44,000; Chlamydomonas reinhardtii TAG, Nile Red fluorescence, 72 h; calls only at 10 µM (by protocol); call rule not given here;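 note: hits raise Nile Red signal meaning more stored TAG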
* marks the source's active call; other numbers are inactive results. This is one part of a sample in which hits are shown more often than they occur.

CN(CC(O)COCc1ccccc1)C1CCCCC1 (centres undefined) was read as Algae TAG accum inactive.
Screening N#C/C(=C\Nc1ccccc1)c1nc(-c2cccc(Br)c2)cs1 returned Algae TAG accum inactive.
For O=C1C(=O)N(c2cccnc2)C(c2ccc([N+](=O)[O-])cc2)C1=C(O)c1ccccc1 (centres undefined) the results were Algae TAG accum inactive.
Cc1ccc(C)c(S(=O)(=O)Nc2ccc(O)c(Cl)c2)c1 was read as Algae TAG accum inactive.
Screening O=C1CC(N2CCN(C/C=C/c3ccccc3)CC2)C(=O)N1c1ccc(Br)cc1 (centres undefined) returned Algae TAG accum inactive.
For COc1ccc(Br)cc1CN1CCC(N2CCCCC2)CC1 the results were Algae TAG accum inactive.
`O=C(Nc1cccc(Cl)c1)Nc1ccc(I)cc1F` gave Algae TAG accum inactive.
For COc1ccc(N2CCN(Cc3cc(OC)cc(OC)c3)CC2)cc1 the results were Algae TAG accum inactive.
Screening CC1(C)Oc2ccc(NC(=O)Cc3ccc(F)cc3)cc2O1 returned Algae TAG accum inactive.
`CC(=O)C1=C(C)NC(SCc2cccc([N+](=O)[O-])c2)=C(C#N)C1c1ccc(Cl)cc1` (centres undefined) gave Algae TAG accum inactive.
`Cc1cccc(CN(CC(N)=O)S(=O)(=O)c2ccc(Cl)cc2)c1` gave Algae TAG accum inactive.
`COc1ccc(CC(=O)NC2CCCCC2C)cc1` (centres undefined) gave Algae TAG accum inactive.
COc1cc(OC)c(OC)cc1CN1CCN(c2cc(C)ccc2C)CC1 was read as Algae TAG accum inactive.
`O=[N+]([O-])c1ccc(CN2CCN(c3ncccn3)CC2)cc1` gave Algae TAG accum inactive.
Screening CCC(C(=O)N1CCCCCC1)c1ccccc1 (centres undefined) returned Algae TAG accum inactive.
Screening Cc1nnc(NC(=O)CCN2C(=O)CCC2=O)s1 returned Algae TAG accum inactive.
`Fc1ccccc1CSC1=NCCN1` gave Algae TAG accum active.
Screening CCC(=O)Nc1ccc(OC)c(NC(=O)c2ccco2)c1 returned Algae TAG accum inactive.
c1ccc(CCN2CCN(Cc3ccccc3)CC2)cc1 was read as Algae TAG accum inactive.
For Cc1cc(C(C)(C)C)ccc1OCCOCCN1CCN(C)CC1 the results were Algae TAG accum active.
Screening Cc1ccc(NC(=O)CC(C)C)c(NC(=O)CC(C)C)c1 returned Algae TAG accum active.
c1ccc(CN2CCN(C3C4CC5CC(C4)CC3C5)CC2)cc1 (centres undefined) was read as Algae TAG accum inactive.
O=C(Nc1ccccc1C(=O)NCc1cccnc1)c1ccc(F)cc1 was read as Algae TAG accum inactive.
For O=C(Nc1ccc([N+](=O)[O-])cc1)c1ccccc1Cl the results were Algae TAG accum active.
`c1ccc(N2CCN(Cc3ccsc3)CC2)cc1` gave Algae TAG accum active.
For CC(C(=O)NC(C)(C)C)N(c1ccccc1)S(C)(=O)=O (centres undefined) the results were Algae TAG accum inactive.
For CCCCC(=O)Nc1ccc(NC(=O)c2ccc(OC)c(Cl)c2)cc1OC the results were Algae TAG accum inactive.
c1ccc(CN2CCC(NC3C4CC5CC(C4)CC3C5)CC2)cc1 (centres undefined) was read as Algae TAG accum inactive.
For CC#CCCC(=O)Nc1cccc(C(=O)O)c1 the results were Algae TAG accum inactive.
For CCCCOc1cccc(C(=O)Nc2ccc(N3CCN(C(=O)c4ccccc4)CC3)cc2)c1 the results were Algae TAG accum inactive.
CC1CCN(C(=O)c2ccc([N+](=O)[O-])cc2NC(=O)c2cccs2)CC1 was read as Algae TAG accum inactive.
O=C(Nc1ccc(F)c(F)c1)c1ccc2c(c1)OCO2 was read as Algae TAG accum inactive.
Screening O=c1c2c(nc3n1CCS3)-c1ccccc1CC21CCCCC1 returned Algae TAG accum inactive.
Screening CC(=O)N(C1=C(N(C)C)C(=O)c2ccccc2C1=O)c1ccc(Cl)c(Cl)c1 returned Algae TAG accum active.
Screening COc1ccc(C2C(C#N)=C(N)OC3=C2C(=O)CC(C)(C)C3)cc1C (centres undefined) returned Algae TAG accum inactive.
Screening CN(C)c1ccc(CN2CCc3c([nH]c4ccccc34)C2)cc1 returned Algae TAG accum inactive.
C/C=C(\C)CN1CCN(c2ccccn2)CC1 was read as Algae TAG accum inactive.
CC1(C)Oc2ccc(NC(=O)c3ccc(C(=O)c4ccccc4)cc3)cc2O1 was read as Algae TAG accum active.
For C=CCc1ccccc1OCCCCN1CCOCC1 the results were Algae TAG accum inactive.
For O=C(NC1CCCCCCC1)c1ccccc1 the results were Algae TAG accum inactive.
`CCC(CC)C(=O)Nc1cccc(C(C)=O)c1` gave Algae TAG accum inactive.
For CC(=O)N(C1=C(Nc2ccccc2)C(=O)c2ccccc2C1=O)c1ccccc1 the results were Algae TAG accum active.
Screening C1=CC2CC1CC2CN1CCN(C2CCC(c3ccccc3)CC2)CC1 (centres undefined) returned Algae TAG accum active.
Screening Cc1cc(Br)ccc1OCCCCN1CCCC1 returned Algae TAG accum active.

Screens: PubChem BioAssay, DiRusso Lab, Biochemistry Department, University of Nebraska
